Experimental data taken from PubChem BioAssay (NCATS).
Inconclusive results are not listed. A call without a number means that no potency is given here. A number with no mark means an inactive call. The source made the active and inactive calls. Calls come from the whole dose curve; as a rule, active = well fitted inhibition curve with a large enough effect; inconclusive = small, poorly fitted or top-dose-only effect; inactive = flat fitted curve, though single readings scatter.

Experiments:
[1] = qHTS profiling for inhibitors of Plasmodium falciparum proliferation (AID 504749); note: nearly all actives have a fitted effect of over 60% in size; settings: P. falciparum in erythrocytes, SYBR Green DNA, 72 h
How it was run: (§1)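 SYBR Green fluorescence of parasite DNA, read after lysis and overnight dark incubation, measured growth over 72 h in erythrocyte culture at 0.3% parasitemia and 2.5% hematocrit. Data normalised to DMSO and 0.29 uM artemisinin, with plate-drift correction.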

[2] = system: 3D7; assay: as above; settings: P. falciparum in erythrocytes, SYBR Green DNA, 72 h; series mostly up to 28.7 µM
How it was run: as §1

[3] = system: AA1029; assay: as above; settings: P. falciparum in erythrocytes, SYBR Green DNA, 72 h; series mostly up to 28.7 µM
How it was run: as §1

[4] = system: AS120; assay: as above; settings: P. falciparum in erythrocytes, SYBR Green DNA, 72 h; series mostly up to 28.7 µM
How it was run: as §1

[5] = system: ATS189; assay: as above; settings: P. falciparum in erythrocytes, SYBR Green DNA, 72 h; series mostly up to 28.7 µM
How it was run: as §1

[6] = system: ATS95; assay: as above; settings: P. falciparum in erythrocytes, SYBR Green DNA, 72 h; series mostly up to 28.7 µM
How it was run: as §1

[7] = system: C2A; assay: as above; settings: P. falciparum in erythrocytes, SYBR Green DNA, 72 h; series mostly up to 28.7 µM
How it was run: as §1

[8] = system: CP185; assay: as above; settings: P. falciparum in erythrocytes, SYBR Green DNA, 72 h; series mostly up to 28.7 µM
How it was run: as §1

[9] = system: CP191; assay: as above; settings: P. falciparum in erythrocytes, SYBR Green DNA, 72 h; series mostly up to 28.7 µM
How it was run: as §1

[10] = system: CP192; assay: as above; settings: P. falciparum in erythrocytes, SYBR Green DNA, 72 h; series mostly up to 28.7 µM
How it was run: as §1

[11] = system: CP194; assay: as above; settings: P. falciparum in erythrocytes, SYBR Green DNA, 72 h; series mostly up to 28.7 µM
How it was run: as §1

[12] = system: 7G8; assay: as above; settings: P. falciparum in erythrocytes, SYBR Green DNA, 72 h; series mostly up to 28.7 µM
How it was run: as §1

[13] = at 28.7 µM (top of the series), parasite line A
[14] = at 28.7 µM (top of the series), parasite line B
Potency is the fitted concentration of half-maximal effect.

SMILES	activity, negative = inhibition [1, 13] [%]	activity, negative = inhibition [1, 14] [%]	Potency [2]	Potency [3]	Potency [4]	Potency [5]	Potency [6]	Potency [7]	Potency [8]	Potency [9]	Potency [10]	Potency [11]	Potency [12]	activity, negative = inhibition ([1]; at 12.8 µM (top of the series), parasite line A) [%]	activity, negative = inhibition ([1]; at 12.8 µM (top of the series), parasite line B) [%]	Potency ([1]; parasite line A)	Potency ([1]; parasite line B)
Oc1ccc(Cl)c2c1CCC2	6.7	4.51	inactive	inactive	inactive	inactive	inactive	inactive	inactive	inactive	inactive	inactive	–	–	–	–	–
NC(=O)CC[C@@H]1NC(=O)[C@H](Cc2ccccc2)NC(=O)[C@H](Cc2ccc(O)cc2)NC(=O)[C@@H](N)CSSC[C@@H](C(=O)N2CCC[C@H]2C(=O)N[C@@H](CCCN=C(N)N)C(=O)NCC(N)=O)NC(=O)[C@H](CC(N)=O)NC1=O	1.66	-0.62	inactive	inactive	–	–	inactive	inactive	inactive	–	inactive	inactive	–	–	–	–	–
CCCCCCCCCC(=O)NO	-20	-16.7	inactive	inactive	inactive	inactive	inactive	inactive	inactive	–	inactive	inactive	–	–	–	–	–
COC(=O)[C@@H](N)CS	-8.41	10.4	–	inactive	inactive	inactive	–	inactive	inactive	inactive	inactive	inactive	inactive	–	–	–	–
COc1ccccc1N1CCN(CCCC(=O)c2ccc(F)cc2)CC1	-16.2	9.5	inactive	inactive	inactive	inactive	inactive	inactive	inactive	–	inactive	inactive	–	–	–	–	–
CN1C(C(=O)Nc2ccccn2)C(=O)c2sc(Cl)cc2S1(=O)=O (stereo not drawn)	8.71	-14.1	inactive	inactive	inactive	inactive	inactive	inactive	inactive	inactive	inactive	inactive	–	–	–	–	–
CC1CCC(NC(=O)N(CCCl)N=O)CC1 (stereo not drawn)	9.36	3.89	inactive	inactive	inactive	inactive	inactive	inactive	inactive	inactive	inactive	inactive	–	–	–	–	–
O=C(CCCN1CCN2CCCC2C1)c1ccc(F)cc1 (stereo not drawn)	12	7.07	inactive	–	inactive	–	–	inactive	inactive	inactive	inactive	–	–	–	–	–	–
O=C(CCCN1CCC(C(=O)c2ccc(F)cc2)CC1)c1ccc(F)cc1	-20.7	15.1	–	inactive	inactive	–	–	inactive	inactive	2 µM (active)	inactive	–	11.2 µM (active)	–	–	–	–
C[C@@](Cc1ccc(O)c(O)c1)(NN)C(=O)O	-19.2	-6.85	inactive	–	–	inactive	inactive	inactive	inactive	inactive	inactive	inactive	–	–	–	–	–
CNC(=O)c1c(I)c(C(=O)NCC(=O)Nc2c(I)c(C(=O)O)c(I)c(C(=O)NCCO)c2I)c(I)c(N(C)C(C)=O)c1I	–	2.12	inactive	inactive	inactive	inactive	inactive	inactive	inactive	inactive	inactive	inactive	inactive	–	–	–	–
CCN(CC)CCOc1ccc2nc(N(C)C)sc2c1	2.07	4.31	–	inactive	inactive	inactive	inactive	inactive	inactive	inactive	inactive	inactive	inactive	–	–	–	–
COc1ccc2c(=O)c(C)c(-c3ccccc3)oc2c1CN(C)C	-2.15	-7.38	inactive	–	inactive	inactive	–	inactive	inactive	inactive	inactive	inactive	–	–	–	–	–
O=C(O)CC/C=C\CC[C@@H]1[C@@H](N2CCCCC2)[C@@H](O)C[C@@H]1OCc1ccc(-c2ccccc2)cc1	6.82	1.98	inactive	inactive	inactive	inactive	inactive	inactive	inactive	–	inactive	inactive	–	–	–	–	–
COC(=O)c1ccccc1O	-0.0049	5.19	inactive	inactive	inactive	inactive	inactive	inactive	inactive	inactive	inactive	inactive	–	–	–	–	–
CN1CCc2c(c3ccccc3n2Cc2ccccc2)C1	–	–	inactive	–	inactive	inactive	–	inactive	inactive	inactive	inactive	–	–	-0.349	-7.12	–	–
CCOc1cc(-c2nccc3cc(OC)c(OC)cc23)cc(OCC)c1OCC	–	–	–	–	–	–	–	inactive	–	11.2 µM (active)	–	–	11.2 µM (active)	–	–	8.91 µM (active)	11.2 µM (active)
O=C1CCC(c2ccccc2)(C2CCN(Cc3ccccc3)CC2)C(=O)N1 (stereo not drawn)	7.2	9.21	inactive	inactive	inactive	inactive	inactive	inactive	inactive	inactive	inactive	inactive	–	–	–	–	–
